Assay [1] deals with Luciferin 4-monooxygenase (Photinus pyralis) (UniProt P08659). Kind of assay: CCTE_Simmons_QuantiLum_inhib_2: CCTE's Firefly Luciferase Inhibition Assay, Simmons Lab (AID 2283767).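 On AC50: potency for inhibitors that lower luciferase luminescence relative to DMSO.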 A digest of the protocol:
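Eight-point titrations of each chemical, 5 nM–87.5 uM final in 0.5% DMSO, were run in three biological replicates against recombinant luciferase for 30 min at 37C. Bioluminescence signal loss, read on reagent injection, gave the inhibition endpoint.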

Assay [2] in a line: ACEA_AR_agonist_AUC_viability: ACEA Biosciences xCELLigence Real-Time Cell Analysis on Androgen Receptor Agonism for Viability (AID 2283775).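 On AC50: viability read 80 hours after compound addition.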 A digest of the protocol:
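Viability endpoint from xCELLigence impedance in 22Rv1 prostate cells at 80 h. Eight-point series, 100 uM maximum final.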

A short description of assay [3]: ACEA_AR_antagonist_AUC_viability: ACEA Biosciences xCELLigence Real-Time Cell Analysis on Androgen Receptor Antagonism for Viability (AID 2283776).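 Further: area under impedance growth curve at 80 h after dosing as viability; hits lower the growth signal relative to DMSO meaning cytotoxicity.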 A digest of the protocol: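 22Rv1 human prostate cancer cells were seeded on electrode plates, monitored overnight, then exposed to eight 1:4 dilutions from 100 uM final. Impedance-based growth kinetics at 80 h gave an AUC viability endpoint normalized to DMSO.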

The nature of assay [4]: ACEA_ER_AUC_viability: ACEA Biosciences xCELLigence Real-Time Cell Analysis on Estrogen Receptor Agonism for Viability (AID 2283782).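 Further: hit means loss of impedance signal meaning reduced cell growth or viability.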 A digest of the protocol:
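Continuous-exposure impedance cell analysis uses T-47D cells in charcoal-stripped serum, eight 1:4 dilutions topping at 100 uM final, biological duplicate. Area under the growth curve at 80 h is fitted against DMSO baseline.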

In assay [5] the target is AR (gene 367) (UniProt P10275). Kind of assay: ACEA_AR_agonist_80hr: ACEA Biosciences xCELLigence Real-Time Cell Analysis on Androgen Receptor Agonism for Proliferation (AID 2283783).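 Further: hits increase impedance growth signal above DMSO baseline.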 A digest of the protocol:
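Real-time cell-growth kinetics were recorded by electrode impedance in 22Rv1 cells exposed to test chemicals up to 100 uM final; the 80 h timepoint served as the readout, fitted upward relative to DMSO controls, in biological duplicate.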

For assay [6], the target named is AR (gene 367) (UniProt P10275). Briefly: ACEA_AR_antagonist_80hr: ACEA Biosciences xCELLigence Real-Time Cell Analysis on Androgen Receptor Antagonism for Proliferation (AID 2283787).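 Further: hits lower the impedance growth signal relative to DMSO.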 A digest of the protocol: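 Using 22Rv1 cells held in assay medium, we dosed compounds (100 uM maximum final, 1:4 serial, eight points, 0.5% DMSO at top) and recorded cell-electrode impedance; the 80 hr timepoint was analyzed against DMSO.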
Sequence of AR (gene 367) (P10275 whole entry, looked up): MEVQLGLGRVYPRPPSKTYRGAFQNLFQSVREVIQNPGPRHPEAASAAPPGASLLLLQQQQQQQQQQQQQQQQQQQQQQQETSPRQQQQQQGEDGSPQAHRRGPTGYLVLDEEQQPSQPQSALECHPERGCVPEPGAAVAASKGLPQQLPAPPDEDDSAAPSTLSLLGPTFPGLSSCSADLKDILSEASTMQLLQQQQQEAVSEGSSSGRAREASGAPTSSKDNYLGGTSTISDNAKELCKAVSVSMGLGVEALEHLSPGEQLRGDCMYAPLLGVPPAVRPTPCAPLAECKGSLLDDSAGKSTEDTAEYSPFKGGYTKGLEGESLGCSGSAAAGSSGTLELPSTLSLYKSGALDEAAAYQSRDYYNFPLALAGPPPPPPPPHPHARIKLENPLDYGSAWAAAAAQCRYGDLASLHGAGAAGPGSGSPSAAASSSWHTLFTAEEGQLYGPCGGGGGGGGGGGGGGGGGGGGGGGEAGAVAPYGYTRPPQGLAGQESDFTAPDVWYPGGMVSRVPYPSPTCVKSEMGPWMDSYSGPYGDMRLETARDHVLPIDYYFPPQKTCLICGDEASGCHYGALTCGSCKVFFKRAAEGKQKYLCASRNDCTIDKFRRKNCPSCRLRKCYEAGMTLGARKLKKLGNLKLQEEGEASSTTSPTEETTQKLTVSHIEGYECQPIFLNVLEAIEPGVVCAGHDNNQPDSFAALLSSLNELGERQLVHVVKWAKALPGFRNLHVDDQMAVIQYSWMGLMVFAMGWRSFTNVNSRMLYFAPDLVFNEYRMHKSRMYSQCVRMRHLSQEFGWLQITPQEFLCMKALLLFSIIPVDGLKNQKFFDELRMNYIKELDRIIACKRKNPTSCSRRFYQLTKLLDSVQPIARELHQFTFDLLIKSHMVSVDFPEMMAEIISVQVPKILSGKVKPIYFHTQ

Assay [7] can be described thus: CEETOX_H295R_MTT_cell_viability: Viability Assessment in the CeeTox HT-H295R MTT Assay (AID 2283718; active means hit-call score of the fitted dose curve at least 0.9, where 1 is the maximum; inactive means score below 0.9;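 on AC50: curve fitted both ways so AC50 may mark viability loss or gain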). A digest of the protocol: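 H295R cells prestimulated 48 h with 10 uM forskolin, then exposed 48 h to test chemical (0.1% DMSO final). Viability by MTT (0.5 mg/ml, 4 h, 37 C), absorbance 570/650 nm; percent change versus DMSO, bidirectional fit.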
Assay [8] deals with zebrafish Estrogen Receptor (ESR1), esr1 (gene 259252) (UniProt P57717). Kind of assay: ATG_zfER1_XSP1: Attagene TRANS-FACTORIAL Multi-Species (XSP1) HepG2 Assay for zebrafish Estrogen Receptor (ESR1) (AID 2283772). A digest of the protocol: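 Transfect HepG2 with GAL4-UAS multi-reporter constructs; treat 24 h (medium carries 3 nM 6-alpha-fluorotestosterone); extract RNA, reverse-transcribe, PCR-amplify, FAM-label, digest with HpaI; resolve by capillary electrophoresis and compare against DMSO baseline.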
Sequence of zebrafish Estrogen Receptor (ESR1), esr1 (gene 259252) (P57717 whole entry, looked up, the tested form may be a part): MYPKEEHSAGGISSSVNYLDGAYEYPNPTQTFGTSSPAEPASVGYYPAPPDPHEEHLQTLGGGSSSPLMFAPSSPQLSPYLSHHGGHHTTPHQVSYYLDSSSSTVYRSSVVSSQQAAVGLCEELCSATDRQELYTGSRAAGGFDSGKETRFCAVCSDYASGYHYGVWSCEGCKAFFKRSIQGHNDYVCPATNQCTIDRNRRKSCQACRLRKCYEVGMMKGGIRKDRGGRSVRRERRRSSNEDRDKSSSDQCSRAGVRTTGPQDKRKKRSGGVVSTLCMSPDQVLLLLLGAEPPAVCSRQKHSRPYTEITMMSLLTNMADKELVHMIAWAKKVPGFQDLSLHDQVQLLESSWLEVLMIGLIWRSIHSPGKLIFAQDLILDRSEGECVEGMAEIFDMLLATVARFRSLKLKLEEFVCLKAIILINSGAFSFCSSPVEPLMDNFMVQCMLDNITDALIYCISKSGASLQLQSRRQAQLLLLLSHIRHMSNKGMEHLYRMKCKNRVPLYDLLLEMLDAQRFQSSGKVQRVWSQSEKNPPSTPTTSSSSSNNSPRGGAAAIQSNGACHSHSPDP

Assay [9] relates to zebrafish Estrogen Receptor (ESR2B), gene 317733. Briefly: ATG_zfER2b_XSP1: Attagene TRANS-FACTORIAL Multi-Species (XSP1) HepG2 Assay for zebrafish Estrogen Receptor (ESR2B) (AID 2283773). A digest of the protocol:
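Human hepatoma HepG2, transiently transfected with multi-reporter units; exogenous zebrafish ESR2B-Gal4 activity measured. Exposure 24 h alongside 3 nM 6-alpha-fluorotestosterone to partly stimulate AR.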

Assay [10] deals with frog Estrogen Receptor (ESR2), gene 100174814. Briefly: ATG_frER2_XSP1: Attagene TRANS-FACTORIAL Multi-Species (XSP1) HepG2 Assay for frog Estrogen Receptor (ESR2) (AID 2283774). A digest of the protocol:
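Multiplexed TRANS-format reporter assay in human hepatoma HepG2: chimeric nuclear receptor-Gal4 activity reported as mRNA induction at 24 h, detected by fluorescent RT-PCR products on capillary electrophoresis and fitted upward from DMSO baseline.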

The subject of assay [11] is frog Estrogen Receptor (ESR1), gene 398734. Kind of assay: ATG_frER1_XSP1: Attagene TRANS-FACTORIAL Multi-Species (XSP1) HepG2 Assay for frog Estrogen Receptor (ESR1) (AID 2283777). A digest of the protocol:
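After transient transfection and 24 h compound treatment, total RNA from HepG2 cells was reverse-transcribed, amplified, FAM-labeled and resolved by capillary electrophoresis. Signal increases were fitted against DMSO controls.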

Assay [12] has as its system zebrafish Estrogen Receptor (ESR2A), gene 317734. Kind of assay: ATG_zfER2a_XSP1: Attagene TRANS-FACTORIAL Multi-Species (XSP1) HepG2 Assay for zebrafish Estrogen Receptor (ESR2A) (AID 2283778). A digest of the protocol:
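Gain-of-signal reporter transcription readout from GAL4-UAS units in transiently transfected HepG2 cells, 24 h exposure, 3 nM 6-alpha-fluorotestosterone co-present. Detection by RT-PCR with capillary electrophoresis fluorescence.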

The target of assay [13] is chicken Estrogen Receptor (ESR1), ESR1 (gene 396099) (UniProt P06212). Briefly: ATG_chERa_XSP1: Attagene TRANS-FACTORIAL Multi-Species (XSP1) HepG2 Assay for chicken Estrogen Receptor (ESR1) (AID 2283779). A digest of the protocol:
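Gain-of-signal reporter transcription, relative to DMSO, was scored in transiently transfected HepG2 cells after a 24 h dose. Fluorescence intensity of amplified, digested reporter cDNA fragments served as the endpoint.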

In assay [14] the test system is turtle Estrogen Receptor (ESR1), gene 101933533. Briefly: ATG_trERa_XSP1: Attagene TRANS-FACTORIAL Multi-Species (XSP1) HepG2 Assay for turtle Estrogen Receptor (ESR1) (AID 2283781). A digest of the protocol:
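Cell-based chimeric NR-Gal4 transactivation; HepG2; 24 h dosing; mRNA reporter detected by RT-PCR and capillary electrophoresis fluorescence.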

Assay [15] relates to turtle Androgen Receptor (AR), gene 101947425. Briefly: ATG_trAR_XSP1: Attagene TRANS-FACTORIAL Multi-Species (XSP1) HepG2 Assay for turtle Androgen Receptor (AR) (AID 2283786). A digest of the protocol: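 Partial androgen stimulation is provided by 3 nM 6-alpha-fluorotestosterone in a multi-species trans-factorial panel expressing a turtle AR–GAL4 fusion in HepG2. After 24 h, reporter mRNA is measured by RT-PCR and capillary electrophoresis and fitted upward against DMSO.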

The values below come from PubChem BioAssay (EPA / NIEHS).

Records with an inconclusive call do not appear. The source made the active and inactive calls. How the source made its calls, unless noted: active means hit-call score of the fitted dose curve at least 0.9, where 1 is the maximum; inconclusive means response in the unintended direction; inactive means score below 0.9.

Sequence of Luciferin 4-monooxygenase (Photinus pyralis) (P08659 whole entry, looked up): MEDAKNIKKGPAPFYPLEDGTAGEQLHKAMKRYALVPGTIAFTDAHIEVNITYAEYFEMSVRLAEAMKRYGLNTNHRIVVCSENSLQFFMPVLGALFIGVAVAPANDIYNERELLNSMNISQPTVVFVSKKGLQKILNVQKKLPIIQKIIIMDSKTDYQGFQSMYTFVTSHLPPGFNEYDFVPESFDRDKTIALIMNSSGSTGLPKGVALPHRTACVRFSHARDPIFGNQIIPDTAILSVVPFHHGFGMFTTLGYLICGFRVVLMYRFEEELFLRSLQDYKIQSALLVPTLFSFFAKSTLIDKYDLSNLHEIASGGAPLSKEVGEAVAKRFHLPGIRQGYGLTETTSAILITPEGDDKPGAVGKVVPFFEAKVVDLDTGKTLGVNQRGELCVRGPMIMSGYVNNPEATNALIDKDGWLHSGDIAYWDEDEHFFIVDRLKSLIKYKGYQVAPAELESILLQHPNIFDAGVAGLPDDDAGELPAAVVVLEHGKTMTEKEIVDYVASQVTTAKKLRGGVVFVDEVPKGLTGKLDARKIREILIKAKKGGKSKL
Sequence of chicken Estrogen Receptor (ESR1), ESR1 (gene 396099) (P06212 whole entry, looked up, the tested form may be a part): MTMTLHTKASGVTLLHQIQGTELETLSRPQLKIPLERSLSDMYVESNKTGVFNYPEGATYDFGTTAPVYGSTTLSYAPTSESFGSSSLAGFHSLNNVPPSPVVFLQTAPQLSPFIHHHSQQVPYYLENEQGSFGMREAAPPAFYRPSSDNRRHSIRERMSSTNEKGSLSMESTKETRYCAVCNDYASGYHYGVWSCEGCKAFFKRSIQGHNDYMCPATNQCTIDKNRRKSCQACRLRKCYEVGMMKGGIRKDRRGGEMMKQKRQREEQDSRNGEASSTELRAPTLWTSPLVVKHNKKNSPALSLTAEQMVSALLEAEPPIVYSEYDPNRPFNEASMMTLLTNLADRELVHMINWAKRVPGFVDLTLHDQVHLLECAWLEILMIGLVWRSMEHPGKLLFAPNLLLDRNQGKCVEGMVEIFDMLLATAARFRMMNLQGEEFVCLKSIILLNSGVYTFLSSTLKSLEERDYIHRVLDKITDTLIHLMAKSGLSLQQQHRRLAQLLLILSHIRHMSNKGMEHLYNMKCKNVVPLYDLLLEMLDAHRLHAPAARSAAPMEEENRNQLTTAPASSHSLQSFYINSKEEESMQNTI

In general, AC50 refers to the midpoint of the concentration-response curve, whichever way the signal moves. As to `CCCCCCCCC=CCCCCCCCC1=NCCN1CCO`, the outcome in [1], in [2], in assay [3], in assay [5] and in assay [6] was inactive. Besides, the AC50 in assay [4] was 10.9 µM (active).
For `CCC(C)c1cc([N+](=O)[O-])cc([N+](=O)[O-])c1OC(=O)OC(C)C` (stereo not drawn), the call in assay [7] was inactive.
As for `CC(C)CCCCCCCCCCCCCCC(=O)O`, the molecule was classed as inactive in assay [1], in assay [2] and in assay [3]. In addition, the concentration at half-maximal activity (AC50) in assay [4] is 50 µM (active).
Turning to `CCCCC(CC)COC(=O)c1ccc(O)cc1` (stereo not drawn), the molecule was classed as inactive in assay [1], in assay [8], in [2] and in assay [15]. Also, the AC50 in assay [9] is 3.67 µM (active); in assay [10] it was 860 nM (active); in assay [11] it was 1.91 µM (active); in assay [12], 1.41 µM (active); in [13], 2.3 µM (active); in assay [14] it was 3.59 µM (active). Also, the AC50 in assay [4] was 22.4 µM (active).
`CC(C)Nc1nc(N)nc(Cl)n1`: the molecule was classed as inactive in assay [7].
`CCOC(=O)[C@@H](C)Oc1ccc(Oc2nc3ccc(Cl)cc3o2)cc1`: the call in assay [7] and in assay [3] was inactive. In addition, the AC50 is 5.36 µM (active) in assay [2] and 3.55 µM (active) in assay [6].
As to `[O-]n1ccccc1=S.[O-]n1ccccc1=S.[Zn+2]`, the call in assay [1] was inactive. Also, the AC50 is 11.8 µM (active) in assay [2], 22.9 µM (active) in assay [3] and 2.84 µM (active) in [4].
On to `COc1ccc(N=Nc2cc(C)c(N=Nc3ccc(S(=O)(=O)O)cc3)cc2OC)cc1`, for which the outcome in [7] and in [4] was inactive. Further, the AC50 in assay [1] was 53.8 µM (active).
As for `CCOC(=O)c1ccc(N)cc1`, the call in [1], in assay [2], in assay [3] and in [4] was inactive.
`CC1(C)C(=O)N(Cl)C(=O)N1Br`: the molecule was classed as inactive in assay [7] and in [2].
On to `C=C1CC[C@H](O)C/C1=C/C=C1\CCC[C@]2(C)[C@@H]([C@H](C)/C=C/[C@H](C)C(C)C)CC[C@@H]12`, for which the AC50 in [7] was 83.4 µM (active); in [4], 79.1 µM (active). Besides, the call in [1] and in [2] was inactive.
For the molecule `OCc1cccc(Oc2ccccc2)c1`, the call in assay [7], in assay [2], in assay [3] and in [5] was inactive.
As to `O=C(O)CCCCCCCCC(=O)O`, the molecule was classed as inactive in assay [1]. For the same molecule, the results for the AC50 in [2] and in [3] were 2.76 µM (active) and 2.07 µM (active), respectively.
Regarding `CC=Cc1ccc(OC)c(OC)c1`, the molecule was classed as inactive in assay [7] and in assay [4].
As to `COc1ccc(OC)c(N=Nc2c(O)ccc3ccccc23)c1`, the result in [7] was inactive.
On to `CCc1cc(Cc2cc(CC)cc(C(C)(C)C)c2O)c(O)c(C(C)(C)C)c1`, for which the outcome in [1] was inactive. Moreover, the AC50 in assay [2] is 24.3 µM (active); in [3], 22.9 µM (active); in assay [4], 11.7 µM (active); in assay [6], 24.1 µM (active).
Turning to `COc1ccccc1N=Nc1c(S(=O)(=O)O)cc2cc(S(=O)(=O)O)cc(NC(C)=O)c2c1O`, in assay [1], the AC50 was 13.8 µM (active). The outcome in [2], in assay [3] and in [4] was inactive.
